# A selection: hits, their analogues and other compounds. The true share with any hit is near 3.6%.
# Wnt bcat act – Wnt/beta-catenin pathway activation. Wnt/beta-catenin reporter cell assay, activator, plate reader. activation, % at 9.35 µM. actives 1.2% (n = 300,000). AID 743398; in the data active = activation above about 30%, passing the limit was not always enough; inconclusive = no clear call, values can overlap the other calls;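 also: 0% = neutral control wells and 100% = positive control wells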
# esBAF inh – SWI/SNF esBAF complex inhibition | mouse ES cells, Bmi1-luciferase knock-in reporter, 24 h; 100% = twice the neutral-well signal | reporter increase, % at 12.5 µM | actives 2% (n = 350,000); in the data active = activation above about 40%; inconclusive = no clear call, values can overlap the other calls;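 also: 0% = median of the plate's neutral control wells and 100% = double that signal; a rise in the Bmi1 reporter signal indicates esBAF inhibition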
# MITF TRPM1 HTS – activators of MITF-driven TRPM1 promoter activity in SK-MEL-5 cells | SK-MEL-5 TRPM1-promoter luciferase, 24 h; % of positive control, neutral wells = 0 | activation, % at 12.5 µM | actives 0.75% (n = 300,000) | AID 588334;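 active = mean activation of at least 80% with every replicate also reaching 80%; inconclusive = mean reaches 80% but some replicate falls short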;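 also: 0% = neutral control wells and 100% = parthenolide positive control wells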
# PHOSPHO1 inh – blocks human PHOSPHO1 phosphatase activity; actives 1.1% (n = 290,000); Q8TCT1; inhibition, % at 13.3 µM; recombinant PHOSPHO1, absorbance phosphatase assay; AID 1565; in the data active = inhibition above about 60%
# Target sequence (Q8TCT1 whole entry, looked up): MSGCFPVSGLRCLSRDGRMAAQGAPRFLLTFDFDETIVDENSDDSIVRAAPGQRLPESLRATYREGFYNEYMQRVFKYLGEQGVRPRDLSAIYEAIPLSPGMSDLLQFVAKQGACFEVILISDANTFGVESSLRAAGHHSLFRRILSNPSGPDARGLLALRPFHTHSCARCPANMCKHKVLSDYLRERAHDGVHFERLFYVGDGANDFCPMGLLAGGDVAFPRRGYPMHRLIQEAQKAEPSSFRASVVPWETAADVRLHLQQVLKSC
# APOBEC3A inh – inhibitors of human APOBEC3A DNA deaminase; P31941; recombinant A3A, FAM/TAMRA ssDNA deamination fluorescence; inhibition, % at 20 µM; actives 0.41% (n = 330,000);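 active = at least 40% inhibition at 20 µM here, with at most 30% in a related deaminase screen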;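 also: plate controls were A3A with DMSO for no effect and wells lacking A3A enzyme for full effect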
# Target sequence (P31941 whole entry, looked up): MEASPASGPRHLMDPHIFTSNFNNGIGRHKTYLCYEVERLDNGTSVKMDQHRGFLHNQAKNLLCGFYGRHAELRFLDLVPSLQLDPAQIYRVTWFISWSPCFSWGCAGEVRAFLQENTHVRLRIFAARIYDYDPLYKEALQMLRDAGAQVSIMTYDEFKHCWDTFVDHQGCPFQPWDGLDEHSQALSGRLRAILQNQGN
# APOBEC3G inh – inhibitors of human APOBEC3G DNA deaminase; Q9HC16; recombinant A3G, ssDNA deamination FAM/TAMRA fluorescence; inhibition, % at 20 µM; actives 0.28% (n = 330,000); AID 493012;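 active = inhibition of at least 40% at 20 µM, with no more than 30% in the related APOBEC3A deaminase screen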;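 also: plate controls were DMSO wells with A3G for no effect and wells lacking A3G enzyme for full effect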
# * marks the source's active call; other numbers are inactive results; ? = inconclusive; / = no result shown.
SMILES,Wnt bcat act,esBAF inh,MITF TRPM1 HTS,PHOSPHO1 inh,APOBEC3A inh,APOBEC3G inh
COc1ccc(/C=C/C2=Nc3ccccc3NC(C)(C)C2)cc1OC,39.9*,43.7*,?,56.0,-2.6,-0.1
O=C(Nc1ccc(F)cc1)Nc1ccc2c(c1)CCC2,?,/,?,51.4,-4.7,-2.5
COc1cc(OC)cc(-c2cc3cc4c(cc3cn2)OCO4)c1,/,-15.8,31.1,/,-0.8,-9.6
O=C(Nc1ccc2c(c1)CCC2)Nc1ccc(F)cc1F,41.2*,70.6*,78.6,37.6,-2.4,-9.8
O=[N+]([O-])c1ccccc1/C=C/C=N/n1c(-c2ccc(Cl)cc2)n[nH]c1=S,/,1.3,-12.8,103.5*,-2.3,-3.2
CC(C)NC(=O)N(C)C[C@@H]1Oc2ccc(NC(=O)Nc3ccc(C(F)(F)F)cc3)cc2CC(=O)N([C@H](C)CO)C[C@H]1C,/,1.6,/,/,/,/
CC(=O)N1CCc2c(sc(NC(=O)c3ccc([N+](=O)[O-])o3)c2C#N)C1,66.6*,/,-93.5,20.0,/,/
CC(=O)/C(=N\Nc1ccc(C)cc1)N1CCOCC1,/,4.3,0.5,65.0*,-3.0,-6.1
CN(C)c1ccc(C(=O)Nc2cccc(S(=O)(=O)N3CCCC3)c2)cc1,14.2,62.1*,47.4,/,-7.2,-7.9
CCCNC(=O)N1[C@H](CNC(=O)c2ccc(F)cc2)[C@@H](c2ccccc2)[C@@H]1CO,/,-1.2,/,/,/,/
Cc1noc(C)c1NC(=O)N(C)C[C@H]1Oc2ccc(NS(=O)(=O)c3ccc(F)cc3)cc2CC(=O)N([C@@H](C)CO)C[C@@H]1C,/,-4.5,/,/,/,/
CC(=O)Nc1ccccc1OCc1nnc(-c2ccc(Cl)cc2)o1,0.6,65.7*,8.4,24.3,-2.3,-8.0
CC(C)C1Cc2c(C#N)c(N)sc(=S)c2CO1 (stereo unspecified),/,/,9.0,88.6*,1.3,12.3
N#C/C(=C/c1ccco1)c1nc2ccccc2s1,51.5*,/,5.3,-36.8,1.3,-7.7
Cc1noc(C)c1NC(=O)N(C)C[C@H]1Oc2cc(C#CCN(C)C)ccc2S(=O)(=O)N([C@@H](C)CO)C[C@H]1C,/,-0.4,/,/,/,/
O=C(O)C[C@@H]1C[C@H]2c3cc(NC(=O)NC4CCCCC4)ccc3O[C@H]2[C@H](CO)O1,/,0.7,/,/,/,/
Cc1ccc(-c2nc(-c3ccncc3)no2)cc1C,38.8*,-14.0,/,40.3,-6.2,-2.7
Cc1ccc2[nH]c(=O)c(CN(CCc3ccccc3)Cc3nnnn3CC3CCCO3)cc2c1 (stereo unspecified),/,0.8,-4.2,-0.9,-2.7,-7.5
C[C@H](CO)N1C[C@H](C)[C@H](CN(C)C(=O)Nc2ccc3c(c2)OCO3)OCc2ccccc2-c2c(n(C)c3ccccc23)C1=O,/,92.9*,/,/,/,/
CCNC(=O)[C@@H]1[C@@H](CO)[C@@H]2Cn3c(ccc(-c4ccc(F)cc4)c3=O)[C@@H]2N1C(=O)Cc1cccnc1,/,-1.8,/,/,/,/
Nn1c(SCc2c(F)cccc2F)nnc1-c1ccccn1,43.0*,?,/,-4.5,-0.2,-0.2
C[C@@H]1CN([C@H](C)CO)C(=O)c2cccc(NS(=O)(=O)c3ccc(Cl)cc3)c2O[C@H]1CN(C)C(=O)Nc1ccc(C(F)(F)F)cc1,/,-3.5,/,/,/,/
O=C1NC(c2ccccn2)Nc2sc3c(c21)CCC3 (stereo unspecified),/,66.1*,?,58.6,4.2,-2.1
CC1=C(C(=O)Nc2ccc(CC(=O)NCc3ccc(OC(C)C)cc3)cc2)SCCO1,-6.5,45.9*,5.8,4.7,8.4,-0.8
CCOc1ccc(/C=N/Nc2ccccn2)cc1OC,14.4,/,58.4,8.2,-1.9,-13.7
COc1ccc(-c2cnc3c(c2)C(=O)N([C@@H](C)CO)C[C@@H](C)[C@@H](CN(C)C(=O)C2CC2)O3)cc1,/,4.8,/,/,/,/
CCCNC(=O)[C@H]1[C@H](CO)[C@H]2Cn3c(cccc3=O)[C@H]2N1CC1CC1,/,0.5,/,/,/,/
COC(=O)c1ccccc1OCCCOc1ccc(C=O)cc1OC,/,70.1*,43.9,29.2,-2.3,-8.4
CCOc1cc(/C=N/n2c(COc3ccccc3)n[nH]c2=S)ccc1O,0.8,-8.5,0.4,-9.3,0.2,29.0

# Source: PubChem
